This passage reports activity remaining (% of control) results from PubChem BioAssay AID436 (Emory University Molecular Libraries Screening Center, 2006).

Molecules are shown by their SMILES. Among all 72,000 compounds or so, about 350 (0.49%) were called active. Many of the other results were omitted from the sample, so actives are more common in it than they were. A number with no mark means an inactive call.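 Rule for the calls: active = activity remaining at or below 50% of control, provided the compound also passes the data quality filters; inactive = the rest, including low values that fail the filters.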

In the test the target is Ubiquitin carboxyl-terminal hydrolase BAP1 (Homo sapiens) (UniProt Q92560). Briefly: BAP1 ubiquitin hydrolase activity blockers – biochemical, Ub-AMC fluorescence, kinetic, primary screen (AID 436).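 Note: 100% = DMSO wells rate and 0% = substrate alone blank rate.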 Particulars: recombinant BAP1, Ub-AMC hydrolysis fluorescence kinetic; at 20 µM; hits give low values.
Ubiquitin carboxyl-terminal hydrolase BAP1 (Homo sapiens), sequence (Q92560 whole entry, looked up): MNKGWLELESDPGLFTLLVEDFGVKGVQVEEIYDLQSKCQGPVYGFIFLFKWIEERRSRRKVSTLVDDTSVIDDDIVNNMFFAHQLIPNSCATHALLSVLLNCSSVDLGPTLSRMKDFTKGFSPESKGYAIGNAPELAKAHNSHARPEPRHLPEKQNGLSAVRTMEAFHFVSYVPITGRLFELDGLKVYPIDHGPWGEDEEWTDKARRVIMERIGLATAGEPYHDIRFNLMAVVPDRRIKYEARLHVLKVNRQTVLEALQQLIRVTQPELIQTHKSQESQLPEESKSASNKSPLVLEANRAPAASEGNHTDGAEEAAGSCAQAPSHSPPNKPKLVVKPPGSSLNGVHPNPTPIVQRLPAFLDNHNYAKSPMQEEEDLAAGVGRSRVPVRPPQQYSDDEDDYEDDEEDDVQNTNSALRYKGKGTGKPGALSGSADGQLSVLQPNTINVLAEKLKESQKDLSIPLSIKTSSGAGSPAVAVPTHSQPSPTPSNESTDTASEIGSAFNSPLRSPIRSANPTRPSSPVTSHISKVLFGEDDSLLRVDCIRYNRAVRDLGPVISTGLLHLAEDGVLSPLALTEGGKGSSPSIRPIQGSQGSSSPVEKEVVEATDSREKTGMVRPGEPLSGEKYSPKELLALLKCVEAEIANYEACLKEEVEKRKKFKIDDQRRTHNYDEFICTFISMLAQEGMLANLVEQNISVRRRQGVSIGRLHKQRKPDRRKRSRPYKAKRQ
Consider `COc1ccc(-c2nc3cc(C)ccc3o2)cc1N=Cc1cccc(OC)c1O`, for which the activity remaining (% of control) was 160%. As for `Cc1cc(C)cc(NC(=O)CCN2C(=O)c3ccccc3C2=O)c1`, the activity remaining (% of control) was 49.9%.

For the compound `CCCCNC(=O)c1c[nH]c2ccc(S(=O)(=O)Nc3ccc(OCC)cc3)cc2c1=O`, the activity remaining (% of control) was 32.9% (active). Regarding `Cc1ccc(S(=O)(=O)Nc2cccc(F)c2)cc1C(=O)O`, the activity remaining (% of control) is 98.5%. The result for `Cc1c(Cc2ccccc2)c(=O)oc2c(C)c(OC(C)C)ccc12` reads 64.3%. As to `CC(C)(C)C(=O)Nc1ccc(C(=O)Nc2nccs2)cc1`, the activity remaining (% of control) is 63.4%. With `COc1cccc(NC(=O)c2ccc(N(Cc3ccccc3)S(C)(=O)=O)cc2)c1`, the activity remaining (% of control) was 89.5%. Regarding `COc1ccc(C(=O)Nc2nc3c(ccc4ccccc43)s2)c(OC)c1`, the activity remaining (% of control) was 480%.

As for `CC(=O)NC(=O)c1cc2cc(Cl)ccc2oc1=Nc1ccc(C#N)cc1`, the activity remaining (% of control) was 84.2%. With `CCOc1c([N+](=O)[O-])c(=O)oc2ccccc12`, the activity remaining (% of control) was 111%. `CC(=O)c1cccc(S(=O)(=O)N2CCC(n3nnc4cc(F)ccc43)CC2)c1`: the activity remaining (% of control) is 84.8%.

`COc1ccc(-n2nc3cc(C)c(NC(=O)c4ccc(Br)o4)cc3n2)cc1`: the activity remaining (% of control) was 63%. `O=C(Oc1ccc2ccccc2c1Br)c1ccncc1`: the activity remaining (% of control) was 56.6%. As to `CCOC(=O)c1sc(NC(=O)C(CC)Sc2nccn2C)nc1C` (stereo unspecified), the activity remaining (% of control) was 90.3%.

On to `CCOC(=O)c1ccc2nc(C34CC5CC(CC(C5)C3)C4)ccc2c1`, for which the activity remaining (% of control) was 126%.

For `CCOC(=O)C1C(=O)C=C(C=Cc2cccs2)CC1c1ccccc1` (stereo unspecified), the activity remaining (% of control) is 107%.

Take `COc1ccccc1NS(=O)(=O)c1cc(C(=O)c2ccc(Br)cc2)ccc1C`: the activity remaining (% of control) was 78.7%. With `NC(=O)c1c(NC(=O)CCCCCN2C(=O)c3ccccc3C2=O)sc2c1CCC2`, the activity remaining (% of control) is 140%.

For `CCN(CC)S(=O)(=O)c1ccc(C(=O)Nc2nc3c(s2)C(=O)CC(C)(C)C3)cc1`, the activity remaining (% of control) is 55.1%.

With `COc1ccc2cc(C(=O)Nc3cccc(C(F)(F)F)c3)c(=N)oc2c1`, the activity remaining (% of control) was 72.3%. As to `CC(=O)CCN1C(=O)C(=O)c2ccccc21`, the activity remaining (% of control) was 83.2%. With `Cc1cccc(C(C)C)c1NC(=O)c1ccco1`, the activity remaining (% of control) is 233%. As to `CCn1c(N2CCCC2)nc2c1c(=O)n(C)c(=O)n2C`, the activity remaining (% of control) is 117%. Take `Fc1ccc2nc(N3CCCCC3)sc2c1`: the activity remaining (% of control) was 108%. Consider `COc1cc(C2CC(=O)Nc3c2cc(Br)c2ccccc32)cc(Br)c1OC` (stereo unspecified), for which the activity remaining (% of control) is 57.5%.

`O=[N+]([O-])c1ccc(C=Nc2nc3c(s2)CCCC3)cc1`: the activity remaining (% of control) was 113%. As for `CC(=O)NC12CC3CC(C1)CC(c1ccc([N+](=O)[O-])cc1)(C3)C2`, the activity remaining (% of control) is 70.3%. As for `CCOC(=O)C(=O)N1c2ccccc2C(C)(c2ccccc2)CC1(C)C` (stereo unspecified), the activity remaining (% of control) was 108%. Take `COc1ccc(NC(=O)c2sc(-c3ccccc3)nc2C)cc1`: the activity remaining (% of control) was 117%. For `O=C(Cn1c(=O)sc2ccccc21)Nc1nc2c(s1)CCCC2`, the activity remaining (% of control) was 79.8%. The result for `CC1=C(C(=O)OCCc2ccccc2)C(c2ccc([N+](=O)[O-])cc2)NC(=O)N1C` (stereo unspecified) reads 72.8%; that for `Cc1ccc(OCC(=O)Nc2ccc(C)c(Cl)c2)cc1C`, 81.6%. Take `Cc1cc(C)nc(NS(=O)(=O)c2ccc(NC(=O)c3ccc(F)cc3)cc2)n1`: the activity remaining (% of control) is 67.2%. With `Cc1cccc2cc(CN(Cc3cccs3)C(c3nnnn3C3CCCC3)C(C)C)c(=O)[nH]c12` (stereo unspecified), the activity remaining (% of control) is 57.3%. The result for `COc1ccc(-n2nc3c(c2NC(=O)Cc2ccccc2)CSC3)cc1` reads 73.5%; that for `CCOc1ccc(Nc2cc(C)nc3ncnn23)cc1`, 112%; that for `COc1ccc(CCNC(=O)c2cccc([N+](=O)[O-])c2C)cc1`, 86.2%. For `Cn1c(=O)[nH]c(=O)c2c1nc(N1CCOCC1)n2CCO`, the activity remaining (% of control) is 159%. For `CCC(c1nnnn1C1CCCC1)N(Cc1cccs1)Cc1cc2cccc(C)c2[nH]c1=O` (stereo unspecified), the activity remaining (% of control) is 49.7% (active). Turning to `COc1ccc(C(=O)Nc2c[nH]c(=O)[nH]c2=O)cc1OC`, the activity remaining (% of control) was 54.8%.

Take `COc1cc(-c2nnc(SCC(=O)c3ccc(Cl)cc3)o2)cc(OC)c1OC`: the activity remaining (% of control) was 135%.

For the compound `CC(C)(C)c1ccc(OCC(O)CN2CCN(c3ccccc3F)CC2)cc1` (stereo unspecified), the activity remaining (% of control) was 152%. The same measure for `O=C(c1ccccc1)N1CCN(c2ccc([N+](=O)[O-])cc2F)CC1`: 64.8%. With `COc1ccc(C(=O)n2nnc3ccccc32)cc1`, the activity remaining (% of control) was 95.3%. `O=C(Nc1ccccc1F)c1ccc([N+](=O)[O-])cc1Cl`: the activity remaining (% of control) was 205%. For the compound `CCOC(=O)c1c(C)oc2ccc(N(C(=O)c3ccccc3)S(=O)(=O)c3ccc(Cl)c([N+](=O)[O-])c3)cc12`, the activity remaining (% of control) is 71%.

As to `O=C(Nc1nc2c(s1)C(=O)CCC2)c1ccccc1Cl`, the activity remaining (% of control) is 51.9%. On to `CCCOC(=O)c1ccc(NC(=O)c2ccc(OC)cc2)cc1`, for which the activity remaining (% of control) was 167%.

In the case of `Cc1ccc(S(=O)(=O)N2CCC(N3CCCCCC3)CC2)cc1`, the activity remaining (% of control) was 79.2%. Turning to `N#Cc1c(/N=C/N2CCCC2)oc(-c2ccccc2)c1-c1ccccc1`, the activity remaining (% of control) was 41.5% (active).

On to `COC(=O)C1=C(C)NC2=C(C(=O)CC(C)(C)C2)C1c1cccc(O)c1` (stereo unspecified), for which the activity remaining (% of control) is 58.1%. With `CCOC(=O)c1sc(NC(=O)c2cc(Cl)ccc2[N+](=O)[O-])nc1C`, the activity remaining (% of control) was 56.8%. On to `COc1ccc(N2C(=O)CSC2c2cc(Br)ccc2OC)cc1` (stereo unspecified), for which the activity remaining (% of control) was 80.4%. Consider `COc1cc(C(=O)Nc2ccc(Cl)cc2[N+](=O)[O-])cc(OC)c1OC`, for which the activity remaining (% of control) is 87.7%.

Consider `CC(C)C(=O)Nc1c2c(nn1-c1ccc(Cl)cc1)CSC2`, for which the activity remaining (% of control) is 73.6%. The same measure for `O=C(Nc1nc2ccccc2s1)C1CC(=O)N(c2ccccc2Cl)C1` (stereo unspecified): 204%. As to `C=CCn1c2ccccc2c2nnc(SC(CC)C(=O)Nc3nc(C)c(C(=O)OCC)s3)nc21` (stereo unspecified), the activity remaining (% of control) is 42% (active).

Take `O=C(OCCN1C(=O)c2ccccc2C1=O)c1ccc([N+](=O)[O-])cc1`: the activity remaining (% of control) was 90.6%. Consider `O=S(=O)(c1cccc(S(=O)(=O)N2CCC(n3nnc4ccccc43)CC2)c1)N1CCCCC1`, for which the activity remaining (% of control) was 42.6% (active). On to `CCOc1ccc(C(=O)Nc2ccc3c(c2)oc2ccccc23)cc1`, for which the activity remaining (% of control) is 144%. For the compound `C[n+]1ccccc1C=Cc1ccccc1`, the activity remaining (% of control) was 120%.
